In all, about 580,000 compounds went through this assay and about 6,100 (1.1%) were called active. Inconclusive results (about 15%) are left out. The call rests on the fitted dose curve; in most records, active means well fitted inhibition curve with a large enough effect; inconclusive means small, poorly fitted or top-dose-only effect, or another doubt; inactive means no such curve, though single readings can be large or run the other way. Many of the other results were omitted from the sample, so actives are more common in it than they were.
These compounds were tested against Polyunsaturated fatty acid lipoxygenase ALOX12 (Homo sapiens) (UniProt P18054) (assay: Primary qHTS assay for inhibitors of human arachidonate 12S-lipoxygenase (ALOX12): Round 2). Conditions: purified 12hLO, xylenol orange hydroperoxide absorbance; series mostly up to 108 µM; activity change, negative = inhibition: at the top concentration.
Polyunsaturated fatty acid lipoxygenase ALOX12 (Homo sapiens), sequence (P18054 whole entry, looked up): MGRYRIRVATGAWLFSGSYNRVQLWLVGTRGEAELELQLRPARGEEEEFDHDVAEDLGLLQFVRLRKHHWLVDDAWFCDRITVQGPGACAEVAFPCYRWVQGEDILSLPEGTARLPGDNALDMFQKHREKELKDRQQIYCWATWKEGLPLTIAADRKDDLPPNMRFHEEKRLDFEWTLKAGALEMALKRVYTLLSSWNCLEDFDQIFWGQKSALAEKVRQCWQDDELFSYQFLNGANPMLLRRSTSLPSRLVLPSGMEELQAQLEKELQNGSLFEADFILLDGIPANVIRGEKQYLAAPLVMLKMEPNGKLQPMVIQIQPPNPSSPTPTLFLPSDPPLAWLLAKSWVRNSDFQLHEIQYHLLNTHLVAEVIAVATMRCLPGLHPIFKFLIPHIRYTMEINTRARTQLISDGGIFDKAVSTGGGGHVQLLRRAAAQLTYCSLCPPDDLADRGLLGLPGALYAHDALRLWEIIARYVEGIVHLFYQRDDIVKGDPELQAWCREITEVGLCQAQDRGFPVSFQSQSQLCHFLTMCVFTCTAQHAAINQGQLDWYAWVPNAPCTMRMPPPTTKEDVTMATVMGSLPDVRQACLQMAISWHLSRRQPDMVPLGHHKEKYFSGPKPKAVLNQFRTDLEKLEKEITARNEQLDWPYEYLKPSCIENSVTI
Procedure, shortened: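 Hydroperoxide product was detected by ferrous iron/xylenol orange as the 573 to 405 nm absorbance ratio. Arachidonic acid at 40 uM (final) was turned over for 30 min at room temperature by 150 nM human 12hLO, pH 7.0 Hepes buffer, after 15 min compound preincubation.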
On the % scale 0 is the no-effect control and ±100 the full control effect; potency means the concentration at half of the fitted maximal effect.

Activity change, negative = inhibition, inactive:
CC1(C)Cc2c(sc3c2c(=O)n(CCO)c(=O)n3CCc2ccccc2)CO1 -41.7%
CCN(CC)CCNc1ncnc2c1cnn2-c1cc(Cl)ccc1C -27.4%
COc1ccc(N2C(=O)C(C)(C)CS2(=O)=O)cc1S(=O)(=O)Nc1ccc(F)c(Cl)c1 1.34%
COc1ccc(-c2ccnc(N[C@H]3CO[C@H]4[C@@H]3OC[C@H]4OC(=O)Nc3cccc4ccccc34)n2)cc1 12.3%
Cc1ccccc1-c1cc(C(=O)NCCN2CCNC2=O)c2c(c1)N(C)CCO2 1.66% [at 176 µM]
CNC(=O)C(=O)NC1CC(C)(C)NC(C)(C)C1 12.8%
CCOc1ccc(N2CC(NC(=O)CC(C)(C)C)CC2=O)cc1 (stereo unspecified) -1.73%
CC(C)Oc1ccc(NC(=O)c2cc3ccccc3o2)cc1 0.347%
O=C(CCn1ccc(=O)[nH]c1=O)N[C@@H]1COCC[C@@H]1OCc1ccccc1 19.4%
CCc1cccc2c(C(=O)CSc3nncn3C(C)C)c[nH]c12 -38.3%
O=C(O)c1ccc(CSc2ccc(Cl)cc2Cl)cc1 -47.7%
O=C(NC1CCNC1)C1CCN(c2nc(-c3ccccc3)nc3c2CCC3)CC1 (stereo unspecified) 12.3%
CC(=O)N1CCC2(CCCN(Cc3ccccc3)C2)CC1 -19.8% [at 57.4 µM]
O=C(COC(=O)c1cc2ccccc2cc1O)Nc1ccc(Cl)cc1C(F)(F)F 6.37%
Nc1ccc(SCCN2C(=O)c3ccccc3C2=O)cc1 0%
CCOC(CNC(=O)c1ccc2c(c1)ncn2-c1cccc(C)c1)OCC -11.6%
O=C(c1cccc(Cl)c1)N1CCC2(CC1)NCc1ccccc1NC2=O 3.75% [at 6.33 µM]
Fc1ccc(Nc2nc(SCc3ccccc3Cl)nc3ccccc23)cc1 -21.5%
CCN1CCN(C(=O)c2cc3cc(Cl)cc(Cl)c3oc2=O)CC1 -0.253%
Cc1cccc(N2CCN(C(=O)c3ccccc3NC(=O)C3CCCCC3C(=O)O)CC2)c1 (stereo unspecified) -15%
O=C(Cc1cccc(F)c1)NC1CCC(c2ccccc2)CC1 (stereo unspecified) 21.6%
Cc1ccc(S(=O)(=O)NCC(C)NS(C)(=O)=O)cc1 (stereo unspecified) -14.4%
Cc1cc2oc(C(=O)NCc3ccc4c(c3)OCO4)cc(=O)c2cc1C -0.692%
Cc1nnc(SCc2cc(=O)[nH]c(N3CCN(Cc4ccccc4)CC3)n2)s1 -24.6%
O=C(Nc1ccc2c(c1)OCO2)c1cc(=O)c(OCc2ccccc2F)co1 17.9%
Cc1noc(/C=C/c2ccco2)c1S(=O)(=O)N1CCC(C(=O)Nc2ccc(Cl)cn2)CC1 -15.1%
CCC1(C)COC(c2ccc(OC)c(OC)c2)OC1 (stereo unspecified) -2.84%
Cc1cc2ccccc2n1CC(=O)NCc1ccc(C(N)=O)cc1 19.6%
CNc1c(NC(=O)Nc2ccc(F)cc2F)c(=O)oc2ccccc12 -1.6%
CCOc1ccc(CNC(=O)c2ncoc2-c2cccs2)cc1OC 29.3%
COc1cc(Nc2nc3ccccc3nc2NS(=O)(=O)c2ccc(C)cc2)cc(OC)c1 -0.377%
COc1ccc(-c2cc(NC=O)c3ncc(-c4ccccc4)n3c2)cc1OC -5.7%
CC(C)c1noc(C(C)Sc2nc(C3CC3)nc3ccccc23)n1 (stereo unspecified) 7.22%
CCc1ccccc1NC(=O)CSc1nc2ccccc2nc1C -0.561%
Cc1ccc(NC(=O)CN(C)C(=O)c2nn(-c3ccccc3)c3c2CCC3)cc1 20.1%
Cc1ccc(C)c(Oc2coc3cc(OC(=O)C(C)C)ccc3c2=O)c1 -5.82%
COc1ccc(OC2CN(Cc3cccn3C)C2)cc1 5.21% [at 12.5 µM]
C=CCNC(=O)N1CC[C@H]2CC(=O)N(c3ccccc3)CC[C@H]2C1 0.74% [at 176 µM]
CCCNC(=O)N1CCC(N(C)C2CCOCC2)CC1 63.3%
CC1CCCCN1C(C)CNC(=S)Nc1ccc(F)cc1F (stereo unspecified) -8.73%
Cc1ccc(NC(=O)C2Cc3ccccc3O2)cc1S(N)(=O)=O (stereo unspecified) 26.3%
O=C(CSc1ncnc2sc3c(c12)CCCC3)Nc1ccc(F)cc1 -0.335%
CCN(CC)C(=O)C1=C(C)N(Cc2ccc(F)cc2)C(=O)C(CC(=O)NC2CCCC2)C1 (stereo unspecified) -0.0623%
CCCCN1C(SCC(=O)N2CCCC2)=NS(=O)(=O)c2ccccc21 4.21%
CN(C)C(=O)c1cccnc1OC1CCN(C(=O)Nc2cc(F)cc(F)c2)C1 (stereo unspecified) -0.265%
O=C(O)/C=C/c1ccccc1Cl -22.4%
CC(C)CCNc1nc(-c2ccc(S(=O)(=O)N3CCOCC3)cc2)cs1 -5.58%
CC(=O)CCc1ccc(OCC(O)CNC(C)(C)CO)cc1 (stereo unspecified) 18.8%
O=C(NC1CCS(=O)(=O)C1)c1cc2ccccc2oc1=O (stereo unspecified) -5.29%
COc1cccc(-c2nc(SCC(=O)Nc3nccs3)c(-c3ccc(Cl)cc3)[nH]2)c1 9.61%
CCCCN(C)C(=O)CCNC(=O)Cn1cnc2sc3c(c2c1=O)CCCC3 1.19%
COc1ccccc1NC(=O)c1cc2c(OC)c(OC)c(OC)cc2[nH]1 17.8%
Cc1cc(C)cc(-n2ccnc2SCC(=O)Nc2nc3ccccc3s2)c1 -4.72%
O=C(CCc1c[nH]c2ccccc12)NCCc1cccnc1 -7.37%
COc1ccc(CCNC(=O)c2sc(NC(C)C)nc2C)cc1 15.6%
COC(=O)c1ccc(OC)cc1OCc1ccccc1C#N 8.13%
FC(F)(F)c1ccc(-n2cn[nH]c2=S)cc1 2.96%
COc1ccc(NC(=O)O[C@@H]2CO[C@H]3[C@@H]2OC[C@@H]3NC(=S)Nc2cccc3ccccc23)cc1 -26.3%
Cc1ccc2[nH]cc(C(C(=O)O)N3CCN(S(=O)(=O)c4ccccc4)CC3)c2c1 (stereo unspecified) -23.2%
CC(=O)c1c(N2CCOCC2)nc(=S)n(Cc2ccccc2)c1C 0%
CCOC(=O)N1CCN(C(=O)c2ccc3c(=O)n(CCc4ccc(OC)c(OC)c4)c(=O)[nH]c3c2)CC1 -12.7%
N#Cc1cccc(NC(=O)O[C@@H]2CO[C@H]3[C@@H]2OC[C@@H]3Nc2nccc(-c3ccccc3)n2)c1 8.46%
CC1=C(C)CC(C(=O)NCCN2CCOCC2)C(C(=O)O)C1 (stereo unspecified) 0.372%
Cc1ccc(C(=O)NC(c2ccc3c(c2)OCCCO3)C(C)C)cn1 (stereo unspecified) -5.47%
COc1cc(C(=O)Nc2ccc(C)cc2)nc2ccc(Cl)cc12 0.694%
CCCCN1CC(C(=O)Nc2ccc(C(=O)Nc3ccccc3F)cc2)CC1=O (stereo unspecified) 11.8%
Cc1ccc(S(=O)(=O)n2nc(-c3ccc(Cl)cc3)nc2NCc2ccccc2)cc1 -17.2%
CCCn1c(=O)c2c(C(F)(F)F)cc(-c3cccs3)nc2n(CCC)c1=O -9.97%
CC(=O)N1CCc2nc(C3CC3)nc(-c3ccc(Cl)cc3)c2C1 7.6% [at 176 µM]
Cc1cccc(NC(=O)c2ccccc2NC(=O)CN2CCN(S(=O)(=O)c3cccs3)CC2)c1 3.21%
Cc1ccc(NC(=O)CN2c3ccccc3CC2C)c(Cl)c1 (stereo unspecified) -14.7%
O[C@@H]1C[C@H](c2ccccc2)N(Cc2cccs2)C[C@H]1n1cc(C2CC2)nn1 0%
O=C(NNC(=O)C1(c2ccc(Br)cc2)CCCC1)c1ccccc1 -11.9%
C=C(Br)CNCc1ccccc1 -24.8%
CNC(=O)c1ccc(-c2nc(CN3CCN(C(=O)Nc4ccc(C)c(C)c4)CC3)c(C)o2)cc1 8.91%
CC1CCCC(NC(=O)c2c(F)cccc2F)C1C (stereo unspecified) 5.84%
O=C(c1cccc(F)c1)N1CCC(O)(c2cccnc2)CC1 0%
Cc1ccc(C(=O)c2ccccc2C(=O)OCc2ccccc2Cl)cc1 -2.13%
Cc1cc2oc(=O)cc(COC(=O)c3cc(S(=O)(=O)N(C)C)ccc3NCCO)c2cc1C -22%

Potency, active:
CCc1nn2c(=O)cc(CNc3cccc(C(=O)NC4CC4)c3)nc2s1 10 µM
O=[N+]([O-])c1ccccc1CN1C[C@H](O)C[C@H]1c1nc(-c2ccc(F)cc2)no1 39.8 µM
CC(C)(C)C1C/C(=C/c2ccco2)C(=O)/C(=C/c2ccco2)C1 (stereo unspecified) 39.8 µM
Cc1ccc(N/N=C/C=C/c2ccccc2)cc1Cl 2.82 µM
COc1ccc2nc(N3CCCC(O)C3)c(C#N)cc2c1 (stereo unspecified) 50.1 µM
COc1cc(/C=N/Nc2ccc(C)cc2)cc(Br)c1O 10 µM
COc1ccc(C)cc1Nc1nc(C)nc2c1oc1ccccc12 35.5 µM
CCOC(=O)CSc1nnc(NC(=O)C2CC(=O)N(c3ccc(F)cc3)C2)s1 (stereo unspecified) 39.8 µM
N#CC1=C(N)OC2=C(C(=O)CCC2)C1c1ccc(-c2ccc(Cl)cc2Cl)o1 (stereo unspecified) 28.2 µM
CCc1nnc(NS(=O)(=O)c2ccc(NC(=S)NC(=O)c3cccs3)cc2)s1 22.4 µM
Cc1ccc(NNC(=O)c2cccs2)cc1Cl 8.91 µM
S=c1[nH]nc2c3c4c(sc3ncn12)CCCC4 0.562 µM
COc1ccc(-c2nn(-c3ccccc3)cc2/C=C\C(=O)Nc2ccc(C(=O)O)cc2)cc1 39.8 µM
Cc1nn(-c2ccc(C(C)C)cc2)c(C)c1[C@@H]1C=C[C@@H](NC(=S)NCC(C)C)C1 56.2 µM
Oc1cc2c(cc1O)CN(C(=S)NCCc1ccc(Cl)cc1)CCC2 17.8 µM
COc1ccc(NC(=O)[C@@H]2C[C@@H](c3ccc(F)cc3)N(CCOc3ccccc3)C2)cn1 31.6 µM
O=C(/C=C/c1ccccc1O)c1ccc(Cl)cc1Cl 39.8 µM
COc1ccc(C(C#N)=C2C=CC(=NO)c3ccccc32)cc1 39.8 µM
O=S1(=O)CC/C(=N\Nc2ccc(F)cc2)c2ccsc21 31.6 µM
Cc1ccc(CSc2nc(-c3ccccc3)c(C#N)c(=O)[nH]2)cc1 39.8 µM
CC(=O)NC1(C)CCN(Cc2cccc(-c3ccc(C(=O)c4ccccc4)cc3)c2)C1 (stereo unspecified) 39.8 µM
Cc1ccc(C(=O)N2CCC(c3n[nH]c(=O)n3-c3ccccc3)CC2)cc1F 28.2 µM
